Molecules are shown by their SMILES. Results filed as inconclusive are left out. Unmarked numbers belong to inactive results. Calls follow the shape of the dose curve; as a rule, active = well fitted cell-killing curve with a large enough effect in the repeat runs; inconclusive = weak or mixed curves; inactive = flat fitted curve, though single readings scatter.
% is scaled to controls: 0 for no effect and ±100 for the full control effect.

The assay is described as follows: qHTS RealTime-Glo MT Cell Viability Assay in HepG2 cells - 24 hour (AID 1224867). Also: nearly all actives have a fitted effect of over 50% in size. Particulars: RealTime-Glo luminescence; series mostly up to 76.8 µM; activity change, negative = cytotoxicity: at the top concentration. From the text: U.S. Tox21 Program National Center for Advancing Translational Sciences [NCATS] NIH Chemical Genomics Center [NCGC] U.S. Environmental Protection Agency [EPA] National Institutes of Environmental Health Sciences [NIEHS] National Toxicology Program [NTP] U.S. Food and Drug Administration [FDA] Tox21 Assay Overview: Measure of cell viability is critical in the cell-base assay. Analysis of cell viability is necessary for the characterization of cell responses to cytotoxic drugs and environmental stress. A RealTime-Glo MT Cell Viability Assay to monitor cell viability in real time of continues cell culture during 40 hours of compound treatment was used to screen Tox21 10K library compounds in HepG2 cells. The RealTime-Glo MT Cell Viability Assay is a nonlytic, homogeneous, bioluminescent method to measure cell viability in real time using a simple, plate-based method. The assay involves adding NanoLuc luciferase and a cell-permeant prosubstrate to cells in culture. Viable cells reduce the proprietary prosubstrate to generate a substrate for NanoLuc luciferase. This substrate diffuses from cells into the surrounding culture medium, where it is rapidly used by the NanoLuc Enzyme to produce a luminescent signal. The signal correlates with the number of viable cells, making the assay well suited for cytotoxicity studies.
Tox21 Assay Protocol Summary: The mixture of HepG2 cell suspension and reagents were dispensed at 600cells/6 ul/well in 1536-well tissue culture treated black solid bottom plates using a Multidrop dispenser. After the assay plates were incubated at a 37 C/5% CO2 incubator for 5 hours, 23 nL of compounds dissolved in DMSO, positive and negative controls was transferred to the assay plate by a pintool work station. The plates were incubated at 37 C for 40 hours. The luminescence intensity were measured at 0h, 8h, 16h, 24h, 32h and 40h time points using ViewLux plate reader during compound treatment.
A general note: In qHTS, concentration-response curves come from the screen itself.
Consider `CCNC(=O)C(C)OC(=O)Nc1ccccc1` (stereo not given), for which the “activity change, negative = cytotoxicity” value was 1.29%.

Turning to `Nc1cc(S(=O)(=O)O)ccc1O`, the “activity change, negative = cytotoxicity” value was 0.358%.

Turning to `CC(=O)Nc1ccc(S(=O)(=O)Nc2cc(C)on2)cc1`, the “activity change, negative = cytotoxicity” value is 4.16% [at 35.3 µM].

For `CC(C)C(C)C`, the “activity change, negative = cytotoxicity” value is -0.706%.

Consider `CO/N=C(\C(=O)O)c1csc(NC(=O)CCl)n1`, for which the “activity change, negative = cytotoxicity” value is 0.758% [at 35.3 µM].

Consider `CC1=C(O)C(=O)CO1`, for which the “activity change, negative = cytotoxicity” value is 0.856%.

Take `O=C(O)CCC(=O)Nc1ccc(S(=O)(=O)Nc2nccs2)cc1`: the “activity change, negative = cytotoxicity” value is 5.41% [at 35.3 µM].

For `CCCCNCC`, the “activity change, negative = cytotoxicity” value was -0.824%.

In the case of `CC[C@@]1(c2ccccc2)NC(=O)N(C)C1=O`, the “activity change, negative = cytotoxicity” value was 4.37% [at 35.3 µM].

As for `C=CCn1cc[n+](C)c1`, the “activity change, negative = cytotoxicity” value is 0.638%.

For the compound `CC(=O)SCC(CC(=O)c1ccc(C)cc1)C(=O)O` (stereo not given), the “activity change, negative = cytotoxicity” value is 5.45% [at 35.3 µM].

As to `C[C@H]1COc2c(C3(N)CC3)c(F)cc3c(=O)c(C(=O)O)cn1c23`, the “activity change, negative = cytotoxicity” value is 4.86% [at 35.3 µM].

In the case of `CCCCN(CCCC)CCCCCCN(CCCC)CCCC`, the “activity change, negative = cytotoxicity” value was 1.04%.

With `CCOC(=O)CC(C(C)=O)C(C)=O`, the “activity change, negative = cytotoxicity” value is 0.448%.

Regarding `C/C(=N\O)c1ccc(OCC(=O)N2CCCCC2)cc1`, the “activity change, negative = cytotoxicity” value is 1.85% [at 35.3 µM].

Regarding `CCc1ccc(CC)cc1`, the “activity change, negative = cytotoxicity” value was -0.0298%.

In the case of `Cc1cccc(N)n1`, the “activity change, negative = cytotoxicity” value is 0.972%.

Turning to `CCCCCC(=O)CC`, the “activity change, negative = cytotoxicity” value is 5.4%.

As to `CCN1CCN(C(=O)N[C@@H](C(=O)N[C@@H]2C(=O)N3[C@@H]2SC(C)(C)[C@H]3C(=O)O)c2ccccc2)C(=O)C1=O`, the “activity change, negative = cytotoxicity” value is 1.21% [at 35.3 µM].

Turning to `Cc1cc(C)c(N)c(Cl)c1`, the “activity change, negative = cytotoxicity” value was 0.641%.

For `COC(=O)c1ccc(C(=O)O)cc1`, the “activity change, negative = cytotoxicity” value was 0.274%.

As to `CCCCCCCCOCCC#N`, the “activity change, negative = cytotoxicity” value is -5.47%.

With `CCOc1ccccc1OCCN[C@H](C)Cc1ccc(OC)c(S(N)(=O)=O)c1`, the “activity change, negative = cytotoxicity” value is 0.399% [at 35.3 µM].

As to `CCCC[O][Al]([O]CCCC)[O]CCCC`, the “activity change, negative = cytotoxicity” value is 0.52%.

On to `CCCCC(CC)CCC(CC(C)C)OS(=O)(=O)O` (stereo not given), for which the “activity change, negative = cytotoxicity” value was -0.444%.

On to `CC(=O)c1ccc(O)c(C(N)=O)c1`, for which the “activity change, negative = cytotoxicity” value was 1.54% [at 35.3 µM].

Regarding `CC(C)(Sc1cc(C(C)(C)C)c(O)c(C(C)(C)C)c1)Sc1cc(C(C)(C)C)c(O)c(C(C)(C)C)c1`, the “activity change, negative = cytotoxicity” value was -16.1% [at 35.3 µM].

As to `C[C@]12C=CC(=O)C=C1[C@@H](F)C[C@@H]1[C@@H]2[C@@H](O)C[C@@]2(C)[C@H]1CC[C@]2(O)C(=O)CO`, the “activity change, negative = cytotoxicity” value is -0.778% [at 35.3 µM].

Take `CCCCCCCC(=O)N(C)C`: the “activity change, negative = cytotoxicity” value was 0.665%.

As to `COC(=O)c1ccc(NC(C)=O)cc1OC`, the “activity change, negative = cytotoxicity” value was 3.55% [at 35.3 µM].

Consider `CC(=O)c1c(C)cc(C(C)(C)C)cc1C`, for which the “activity change, negative = cytotoxicity” value is -9.06%.

`CCCC(=O)OC`: the “activity change, negative = cytotoxicity” value is 0.642%.

With `C[C@@H]1CCC[C@H](C)N1CCCC(O)(c1ccccc1)c1ccccn1` (stereo not given in full), the “activity change, negative = cytotoxicity” value was 1.81% [at 35.3 µM].

Regarding `C=C(C)C(=O)OCCOC1CC2CC1C1C=CCC21` (stereo not given), the “activity change, negative = cytotoxicity” value is 1.55%.

Take `COCc1nnc(-c2ccc[n+]([O-])c2)n1-c1c(Cl)c(Cl)cc2[nH]c(=O)c(=O)[nH]c12`: the “activity change, negative = cytotoxicity” value was 1.67%.

Turning to `CC(C)c1cc(C(C)C)cc(C(C)C)c1`, the “activity change, negative = cytotoxicity” value was 1.42%.

As to `O=c1[nH]c(=O)c2cn[nH]c2[nH]1`, the “activity change, negative = cytotoxicity” value was -0.747%.

As for `CC/C=C\CCOC(=O)c1ccccc1`, the “activity change, negative = cytotoxicity” value is -6.86%.

In the case of `C=COCCCCO`, the “activity change, negative = cytotoxicity” value is -0.0767%.

For the compound `COC(=O)c1c(C)cc(O)c(C)c1O`, the “activity change, negative = cytotoxicity” value is -0.856%.

The record behind these values is PubChem BioAssay (Tox21).
